Data reported in PubChem BioAssay (NCI).
The panel holds about 83,000 compounds, 20% with a hit somewhere; the sample as a whole holds those more often.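 In brief: 96-well plates, 48 h treatment, single concentration, percent growth endpoint.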 Values without a mark were called inactive. Activity calls are given as the source filed them. How the source made its calls: active means growth percent below 10; inactive means the rest.

Test system: NCI-H226 lung
Test: NCI-60 one-dose screen, 48 h (100 = growth as untreated, 0 = no growth, -100 = all killed)
Settings: 10 µM unless noted

Q: `O=C1Nc2ccc(Br)cc2C12Oc1ccccc1C1CC(c3ccc(F)cc3)=NN12` (stereo unspecified) was tested. Which growth did it give?
A: Its growth is 83.1%.

Q: `C=C1c2nc3ccccc3n2C=C(c2cccc(Cl)c2)N1Cc1ccc(OC)cc1` was tested. Which growth did it give?
A: Its growth is 94.1%.

Q: Which growth does the source give for `C#CC(F)(F)[C@]1(O)CC[C@H]2[C@@H]3CCC4=CC(=O)CCC4=C3[C@@H](c3ccc(C(C)=O)cc3)C[C@@]21C` here?
A: The growth was 93.3%.

Q: For `CC(=O)O[C@H]1CC[C@]2(C)[C@H]3CC=C4[C@@H]5CC(C)(C)CC[C@]5(C(=O)NCCNCCNCCN)CC[C@@]4(C)[C@]3(C)CC[C@H]2C1(C)C`, which growth is on record?
A: Its growth is 91.4%.

Q: With `COc1ccc(-c2cc(NC(=O)Nc3ccc4ncsc4c3)no2)cc1` as the compound, how does the growth read?
A: Its growth is 101%.

Q: `CCN(CC)c1ccc(-c2cc(-c3cc(OC)c(OC)c(OC)c3)nc(N3CCOCC3)c2C#N)cc1` was tested. Which growth did it give?
A: Its growth is 8.07% (active).

Q: Which growth does the source give for `CC1=CC(=NN=c2cc(C)n([O-])c(C)c2)C=C(C)[N+]1=O` here?
A: Its growth is 64.2%.

Q: `Cc1ccc2oc(=O)cc(C3c4ccc([nH]4)C(c4cc(=O)oc5ccc(C)cc45)c4ccc([nH]4)C(c4cc(=O)oc5ccc(C)cc45)c4ccc([nH]4)C(c4cc(=O)oc5ccc(C)cc45)c4ccc3[nH]4)c2c1` (stereo unspecified) was tested. Which growth did it give?
A: Its growth is -39.2% (active).

Q: How did the growth turn out when `COc1cc2c(cc1-c1c(C)noc1C)ncc1nc(C3CCOCC3)n([C@@H](C)COC(F)F)c12` was run?
A: Its growth is 58.2%.

Q: How did the growth turn out when `Cc1[nH]c(-c2cc(N)ccc2Cl)c2c1C(=O)CCCC2` was run?
A: Its growth is 36.1%.

Q: For `O=S(=O)(Nc1ccc(Br)c(Cl)c1)c1ccc(-c2cnc(C3CC3)o2)cc1`, which growth is on record?
A: The growth was 55.3%.

Q: Which growth does the source give for `C=CC(=O)Nc1cccc(-c2nc(SC)nc(NCCN3CCOCC3)c2C#N)c1` here?
A: The growth was 97.1%.

Test system: NCI-H322M lung
Test: as above
Settings: 10 µM unless noted

Q: For `Cc1ccc(-c2onc3c(=O)[nH]nc(-c4ccccc4)c23)cc1`, which growth is on record?
A: Its growth is 56.9%.

Q: `O=C1CSC(=S)N1CCc1ccc(O)cc1` was tested. Which growth did it give?
A: The growth was 98.1%.

Q: How did the growth turn out when `CNC(=O)c1cc(Oc2ccc(NC(=O)Nc3ccc(Cl)c(OC(F)(F)F)c3)c(F)c2)ccn1` was run?
A: Its growth is 71.7%.

Q: With `N#C/C(=C\c1ccc(-c2ccc(Cl)c(Cl)c2)o1)c1nc(-c2ccco2)cs1` as the compound, how does the growth read?
A: Its growth is 79.8%.

Q: `O=S(=O)(Nc1ccc(OC(F)F)cc1)c1ccc(-c2cnc(C3CC3)o2)cc1` was tested. Which growth did it give?
A: The growth was 95.7%.

Q: How did the growth turn out when `O=C1Nc2cc(-c3ccc(O)cc3)ccc2/C1=C/c1ccc[nH]1` was run?
A: The growth was 6.56% (active).

Q: How did the growth turn out when `CON1C(=O)CC[C@]2(C)[C@H]3CC[C@@H]4C([C@@]5(C)CCC(=O)O5)CC[C@@]4(C)[C@]3(C)CC[C@H]2C1(C)C` (stereo partly specified) was run?
A: The growth was 108%.

Q: `Cn1cc(C(=O)c2nc(-c3c[nH]c4ccc(Br)cc34)no2)c2cc(F)ccc21` was tested. Which growth did it give?
A: Its growth is 95.7%.

Q: For `COc1ccc(-n2nc(C)c3c(Nc4ccc(NC(=O)Nc5cccc(C(F)(F)F)c5)cc4)ncnc32)cc1`, which growth is on record?
A: The growth was 5.43% (active).

Q: Which growth does the source give for `CC(C)C1=C[C@@]23CC[C@@H]4[C@](C)(CCC[C@@]4(C)C(=O)N4CCCNCC4)[C@H]2C[C@@H]1[C@H]1C(=O)CCC(=O)[C@H]13` here?
A: Its growth is 106%.

Q: For `C#CCOc1ccc2ncnc(N3CCC(NC(=O)CCl)CC3)c2c1`, which growth is on record?
A: The growth was 88.1% [8.25 µM].

Q: Which growth does the source give for `Cc1ccc(NC(=O)/C=C/c2ccccc2)c(C(N)=O)c1` here?
A: Its growth is 63.1%.

Q: `COc1ccc(/C=C\c2cc(OC)c(OC)c(OC)c2)cc1OC(=O)c1cccc(Cn2cc(CCOC(=O)[C@H](N)Cc3cn(C)c4ccccc34)nn2)c1` was tested. Which growth did it give?
A: Its growth is 50.1%.

Q: `O=C1c2ccccc2C(=O)c2c1ccc1[nH]c(-c3cccs3)nc21` was tested. Which growth did it give?
A: The growth was 60.9%.

Q: How did the growth turn out when `CN1CCN(Cc2ccc(NC(=O)c3cncc(C#Cc4cncn5ccnc45)c3)cc2C(F)(F)F)CC1` was run?
A: The growth was 105%.

Q: `CC(C)(C)c1cc(/C=N\NC(=O)/C=C/C=C/c2ccc3c(c2)OCO3)c(O)c(C(C)(C)C)c1` was tested. Which growth did it give?
A: Its growth is 63.5%.

Q: `CCCc1cc(=O)n2c(C(=O)Nc3ccc(F)cc3)c(C(=O)Nc3ccc(F)cc3)sc2n1` was tested. Which growth did it give?
A: Its growth is 54.8% [30 µM].

Q: Which growth does the source give for `O=C(O)COc1ccc(Cl)cc1C1CCCCC1` here?
A: The growth was 101%.

Q: `NC(=O)c1cc(Br)ccc1NC(=O)/C=C/c1ccccc1` was tested. Which growth did it give?
A: Its growth is 76.1%.

Q: With `Cc1nn(-c2ccc(F)cc2)c2ncnc(Oc3ccc(NC(=O)Nc4ccc(Cl)c(C(F)(F)F)c4)cc3)c12` as the compound, how does the growth read?
A: Its growth is 100%.

Q: `CSc1nc(-c2cccc(NC(=O)CCl)c2)c(C#N)c(=O)n1C` was tested. Which growth did it give?
A: The growth was 107%.

Q: With `CCCCN(CCCC)CCCn1c(-c2ccccc2)ccc1-c1ccccc1` as the compound, how does the growth read?
A: The growth was 86.7%.

Q: `Cc1c(/C=C/[N+](=O)[O-])ccc2c1[nH]c1ccccc12` was tested. Which growth did it give?
A: Its growth is 134%.

Q: With `c1ccc(Cn2cc(-c3nc4ccccc4s3)c3cccnc32)cc1` as the compound, how does the growth read?
A: Its growth is 101%.

Q: For `O=C(N/N=C/c1c[nH]c2ccccc12)c1cc(-c2ccccc2)on1`, which growth is on record?
A: The growth was 82.9%.

Q: For `CCCn1c(=O)[nH]c(N)c([C@H]2c3ccccc3Oc3[nH]c(=O)n(CCC)c(=O)c32)c1=O`, which growth is on record?
A: The growth was 85.4%.

Q: How did the growth turn out when `CC(=O)O[C@H]1[C@@H]2OC(=O)C(CSc3ccccc3)[C@@H]2C[C@H]2O[C@]2(C)CC/C=C(\C)CCC[C@@H]1C` (stereo partly specified) was run?
A: Its growth is 38%.

Q: With `O=C1Nc2ccc(Br)cc2C12Oc1ccccc1C1CC(c3ccc(F)cc3)=NN12` (stereo unspecified) as the compound, how does the growth read?
A: The growth was 96.3%.

Q: With `C=C1c2nc3ccccc3n2C=C(c2cccc(Cl)c2)N1Cc1ccc(OC)cc1` as the compound, how does the growth read?
A: Its growth is 44.6%.

Q: With `C#CC(F)(F)[C@]1(O)CC[C@H]2[C@@H]3CCC4=CC(=O)CCC4=C3[C@@H](c3ccc(C(C)=O)cc3)C[C@@]21C` as the compound, how does the growth read?
A: The growth was 96.7%.

Q: For `CC(=O)O[C@H]1CC[C@]2(C)[C@H]3CC=C4[C@@H]5CC(C)(C)CC[C@]5(C(=O)NCCNCCNCCN)CC[C@@]4(C)[C@]3(C)CC[C@H]2C1(C)C`, which growth is on record?
A: Its growth is 95.2%.

Q: `COc1ccc(-c2cc(NC(=O)Nc3ccc4ncsc4c3)no2)cc1` was tested. Which growth did it give?
A: The growth was 107%.

Q: `CCN(CC)c1ccc(-c2cc(-c3cc(OC)c(OC)c(OC)c3)nc(N3CCOCC3)c2C#N)cc1` was tested. Which growth did it give?
A: Its growth is 52.9%.

Q: `CC1=CC(=NN=c2cc(C)n([O-])c(C)c2)C=C(C)[N+]1=O` was tested. Which growth did it give?
A: Its growth is 114%.

Q: For `Cc1ccc2oc(=O)cc(C3c4ccc([nH]4)C(c4cc(=O)oc5ccc(C)cc45)c4ccc([nH]4)C(c4cc(=O)oc5ccc(C)cc45)c4ccc([nH]4)C(c4cc(=O)oc5ccc(C)cc45)c4ccc3[nH]4)c2c1` (stereo unspecified), which growth is on record?
A: Its growth is -10.2% (active).

Q: Which growth does the source give for `COc1cc2c(cc1-c1c(C)noc1C)ncc1nc(C3CCOCC3)n([C@@H](C)COC(F)F)c12` here?
A: The growth was 48.3%.

Q: How did the growth turn out when `Cc1[nH]c(-c2cc(N)ccc2Cl)c2c1C(=O)CCCC2` was run?
A: The growth was 40.8%.

Q: Which growth does the source give for `O=S(=O)(Nc1ccc(Br)c(Cl)c1)c1ccc(-c2cnc(C3CC3)o2)cc1` here?
A: The growth was 39.2%.

Q: With `C=CC(=O)Nc1cccc(-c2nc(SC)nc(NCCN3CCOCC3)c2C#N)c1` as the compound, how does the growth read?
A: The growth was 94.2%.
